“And” between values parts separate entries of the source, which are not always exact repeats. Equal values may be shown once. Compounds without any hit were thinned out: in the full panel of roughly 83,000, 20% have a hit.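 For each line, cells grew in 96-well plates with the test compound present at a single concentration for 48 hours.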 A number with no mark means an inactive call. The source made the active and inactive calls. Rule for the calls: active = growth percent below 10; inactive = the rest.

Drawing on PubChem BioAssay (NCI), this text covers growth for 14 molecules.

For one experiment, the system named is HL-60(TB) leukemia. Kind of experiment: NCI-60 one-dose screen, 48 h (100 = growth as untreated, 0 = no growth, -100 = all killed). Particulars: 2.5 µM.
With `COc1cc(NS(C)(=O)=O)ccc1Nc1c2ccccc2nc2ccccc12`, the growth was -0.933% (active).

Consider `COc1cccc2c1C(=O)c1c(O)c3c(c(O)c1C2=O)C[C@@](O)(C(=O)CO)C[C@@H]3OC1CC(N)C(O)C(C)O1` (some centres undefined), for which the growth is 81.9%.

As for `CN(Cc1cnc2nc(N)nc(N)c2n1)c1ccc(C(=O)N[C@@H](CCC(=O)O)C(=O)O)cc1`, the growth was 27%.

Staying with this experiment, now noted: 10 µM.
Consider `CNC(=O)c1cc(Oc2ccc(CC(=O)Nc3cc(C(C)(C)C)nn3C)cc2)ccn1`, for which the growth was 77%.

As to `S=c1nc[nH]c2nc[nH]c12`, the growth is 13.8%.

As to `CCCCCCCCCCCCCCCc1ccc(Cl)c(O)c1Cl` (tested in a mixture with another compound), the growth was 118%.

For the molecule `CC(=O)/C=C/c1ccc(N(C)Cc2ccc(C(C)(C)C)cc2)cc1`, the growth was 53.9%.

Turning to `CC1(C)OB(c2ccc(Cn3cc(F)c(=O)[nH]c3=O)cc2)OC1(C)C`, the growth was 97.7%.

As for `O=C(O)c1c(Cl)c(Cl)c(Cl)c(Cl)c1-c1c2cc(I)c(=O)c(I)c-2oc2c(I)c(O)c(I)cc12`, the growth is 103% and 104% and 109%.

For `CC(=O)/C=C/c1ccc(N(CCO)Cc2ccc(C(C)(C)C)cc2)cc1`, the growth is 69.6%.

For `CC(=O)/C=C/c1ccc(OCc2ccc(C(C)(C)C)cc2)cc1`, the growth is 59.5%.

For the molecule `O=C(O)c1sccc1O`, the growth is 62.6%.

For the molecule `CC(=O)/C=C/c1ccc(OCc2ccc(Cl)cc2)cc1`, the growth was 83.9%.

With `CCc1ccccc1-n1c(N)c(C#N)c(-c2ccc(OC)c(OC)c2)c(C#N)c1=O`, the growth is 113%.
